FLuc inh: Firefly luciferase inhibition profiling of diverse chemical library using quantitative high-throughput screening | hit rate 2.5% among 76,000 | AID 1347043, 2019 | purified P. pyralis luciferase, luminescence, biochemical | Potency, µM (top dose mostly 115 µM), most hits filed as inhibitors; note: nearly all actives have a fitted effect of over 65% in size
Target sequence (P08659 whole entry, looked up): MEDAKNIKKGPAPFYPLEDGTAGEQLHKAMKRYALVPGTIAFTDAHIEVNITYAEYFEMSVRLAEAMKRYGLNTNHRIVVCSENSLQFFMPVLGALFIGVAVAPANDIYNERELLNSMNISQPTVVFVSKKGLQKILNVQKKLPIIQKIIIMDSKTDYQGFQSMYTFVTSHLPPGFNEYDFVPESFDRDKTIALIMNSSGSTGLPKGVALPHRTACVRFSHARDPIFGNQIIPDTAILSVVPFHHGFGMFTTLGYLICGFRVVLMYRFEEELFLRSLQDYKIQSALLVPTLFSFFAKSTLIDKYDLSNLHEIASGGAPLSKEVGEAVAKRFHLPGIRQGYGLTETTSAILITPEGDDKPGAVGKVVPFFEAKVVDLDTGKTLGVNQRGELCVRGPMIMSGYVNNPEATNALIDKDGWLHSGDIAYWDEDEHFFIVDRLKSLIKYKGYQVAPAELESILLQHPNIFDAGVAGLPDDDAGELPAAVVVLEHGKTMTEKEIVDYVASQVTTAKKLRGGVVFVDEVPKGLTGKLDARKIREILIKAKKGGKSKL
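Luminescence read by CCD imager after adding enzyme (10nM final) to wells holding compound, titrated in qHTS. Substrates 10uM each D-luciferin and ATP; buffer 50mM Tris acetate pH 7.5, 10mM Mg acetate, Tween-20, BSA.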
NPR1 antag: Natriuretic polypeptide receptor (hNpr1) antagonism - Primary qHTS. Atrial natriuretic peptide receptor 1 (Homo sapiens), P16066. HEK293 hNpr1 GloSensor cGMP, ANP-stimulated luminescence. Potency, µM (doses to about 46.3 µM), without a hit: at the top dose activity change, negative = inhibition, usual class: inhibitors. hit rate 1.6% among 76,000. AID 1347048, 2019; calls by dose curve; note: nearly all actives have a fitted effect of over 60% in size
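Compound pre-incubated 30 min at room temperature on GloSensor-loaded HEK293 cells stably carrying hNpr1 and the pGS-40F cGMP biosensor. Stimulation uses hNppA at 0.1 nM final; luminescence is taken at baseline and 20 min post-agonist.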
HEK293 tox: Cytotoxic Profiling in HEK 293 Cell Line of Diverse Libraries Using Quantitative High-Throughput Screening; hit rate 6.6% among 94,000; HEK 293 viability, ATP luminescence (CellTiter-Glo), 48-72 h; Potency, µM (highest dose often 115 µM), for the others: at the top dose activity change, negative = cytotoxicity, actives largely listed as inhibitors; note: nearly all actives have a fitted effect of over 60% in size
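Cytotoxicity was scored by loss of ATP-coupled luminescence (CellTiter-Glo) in HEK 293 cells. Compound treatment ran 48 or 72 hr at 37 degree Celsius, 5% CO2, 95% humidity.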
NIH3T3 tox: Cytotoxic Profiling in NIH 3T3 Cell Line of Diverse Libraries Using Quantitative High-Throughput Screening; Potency, µM (highest dose often 96.7 µM), inactives show at the highest dose activity change, negative = cytotoxicity, most hits filed as inhibitors; NIH 3T3 viability, CellTiter-Glo ATP luminescence, 48-72 h; hit rate 4.3% among 94,000; note: nearly all actives have a fitted effect of over 55% in size
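First NIH 3T3 cells are plated at 400 cells/well; next compound is pinned in; then plates incubate 48 or 72 hr at 37 °C; finally CellTiter-Glo is added and luminescence read after 10 min.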
GPT2 inhibitor: Primary qHTS assay for inhibitors of Glutamate pyruvate transaminase 2 (GPT2); Alanine aminotransferase 2 (Homo sapiens), Q8TD30; Recombinant GPT2, coupled pyruvate oxidase/HRP Amplex Red fluorescence; Potency, µM (highest dose often 57.7 µM), for inactives: top-dose activity change, negative = inhibition, hits mostly inhibitors; hit rate 0.25% among 100,000; note: nearly all actives have a fitted effect of over 60% in size
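Inhibition is scored from Amplex Red fluorescence generated when pyruvate oxidase and HRP act on pyruvate released by GPT2. Reactions contain 10ng/uL enzyme, 250uM a-KG and 2mM L-alanine and run 30 min at room temperature.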
An asterisk follows results filed as active; ! = not confirmed by another sample; [ ] = remark or other dose. The list is not random: actives were taken first. Their share in the collection is about 10%. Unless noted, calls come from the whole dose curve; as a rule, active = well fitted curve in the direction sought with a large enough effect; inconclusive = small, poorly fitted or top-dose-only effect, or another doubt; inactive = no such curve, though single readings can be large; an effect the other way counts as inactive or inconclusive. % is set by controls: 0 for no effect and ±100 for the full control effect; potency is the fitted concentration of half-maximal effect.

What do the screens show for `CCC(O)c1cc2n(n1)CCN(Cc1nccn1Cc1ccccc1)C2` (stereo not given)?
FLuc inh: inactive; NPR1 antag: 4%; HEK293 tox: 2%; NIH3T3 tox: -11%; GPT2 inhibitor: inactive

What do the screens show for `Cc1noc(C)c1C(=O)N1CCC2(CC1)CN(C(=O)Cc1c[nH]c3ccccc13)CCO2`?
HEK293 tox: inactive; NIH3T3 tox: inactive; GPT2 inhibitor: -13%

Results for CCOc1c2c(c(OCC)c3ccccc13)C(=O)N(c1ccc(CC(=O)NS(=O)(=O)c3ccccc3)cc1)C2 ?
GPT2 inhibitor: inactive

Results for O=C(Cc1cccc(Cl)c1)N1CCN(c2nccc(Nc3ccccc3Cl)n2)CC1 ?
HEK293 tox: 35µM*; NIH3T3 tox: 14µM*; GPT2 inhibitor: inactive

What do the screens show for `Cc1cc(C)c(CNC(=O)c2nc(-c3cccnc3)cc3c2ccn3C(C)C)c(=O)[nH]1`?
FLuc inh: inactive; NPR1 antag: -4%[70.6 µM]; HEK293 tox: 100µM*; NIH3T3 tox: inconclusive; GPT2 inhibitor: inactive

How did CCCN1C(=O)CCc2cc(NC(=O)c3ccc(C)cc3)ccc21 do in these assays?
FLuc inh: 32µM*; NPR1 antag: -14%; HEK293 tox: inconclusive; NIH3T3 tox: inconclusive; GPT2 inhibitor: -9%

Results for Cc1ncc2n1C(=O)N(C1CCN(Cc3ccc(OC(F)(F)F)cc3)CC1)C2 ?
FLuc inh: inactive; NPR1 antag: inconclusive; HEK293 tox: 14µM*; NIH3T3 tox: inconclusive; GPT2 inhibitor: inactive

Results for O=C1CC2(CCN(Cc3cccnc3)CC2)Oc2cc(Cl)ccc21 ?
FLuc inh: 25µM*; NPR1 antag: 0%; HEK293 tox: inconclusive; NIH3T3 tox: inconclusive; GPT2 inhibitor: inactive

How did O=C(NCc1cccs1)c1ccc2nnc(Cc3ccc(Cl)cc3)n2c1 do in these assays?
HEK293 tox: 45µM*; NIH3T3 tox: inconclusive; GPT2 inhibitor: -6%

How did CC(C)NC[C@H](O)c1ccc(O)c(O)c1 do in these assays?
GPT2 inhibitor: 3.5µM*!

How did CCC(C)Oc1ccc(CNC(=O)c2cn(CCN)nn2)cc1 (stereo not given) do in these assays?
FLuc inh: inactive; NPR1 antag: 3%; HEK293 tox: 32µM*; NIH3T3 tox: inconclusive; GPT2 inhibitor: 4%

How did O=C(CC1CCOCC1)N1CCN(Cc2ccccc2F)CC1 do in these assays?
FLuc inh: inactive; NPR1 antag: -5%; HEK293 tox: inconclusive; NIH3T3 tox: 0%; GPT2 inhibitor: inactive

What do the screens show for `COc1ccc(C(=O)NC2CCN(c3cc(-c4cccs4)[nH]n3)CC2)cc1OC`?
FLuc inh: inactive; NPR1 antag: -15%; HEK293 tox: inconclusive; NIH3T3 tox: inconclusive; GPT2 inhibitor: -2%

How did O=C(Cc1cccc(Cl)c1)NC1CCN(c2cc(-c3ccccc3)[nH]n2)CC1 do in these assays?
FLuc inh: inactive; NPR1 antag: -30%; HEK293 tox: inconclusive; NIH3T3 tox: 32µM*; GPT2 inhibitor: inactive

Results for CN(C)C(=O)CC(O)c1cc2n(n1)CCN(C/C=C/c1ccccc1)C2 (stereo not given) ?
FLuc inh: inactive; NPR1 antag: 8%; HEK293 tox: inactive; NIH3T3 tox: 3%; GPT2 inhibitor: 0%

What do the screens show for `Cc1ccc(C(=O)NCc2nnc3cc(-c4nc(C5CC5)no4)ccn23)cc1C`?
FLuc inh: inactive; NPR1 antag: -16%; HEK293 tox: inconclusive; NIH3T3 tox: inconclusive; GPT2 inhibitor: inactive

Results for COc1ccc(C(=O)NCCC2CCN(C(=O)Nc3ccc(C)c(F)c3)CC2)cc1 ?
FLuc inh: 3.5µM*; NPR1 antag: -25%; HEK293 tox: -23%; NIH3T3 tox: inconclusive; GPT2 inhibitor: 3%

How did COc1cccc(-c2ccc(C(=O)N3CCC(NC(=O)Cc4ccc(C(F)(F)F)cc4)CC3)cc2)c1 do in these assays?
HEK293 tox: inconclusive; NIH3T3 tox: inconclusive; GPT2 inhibitor: inactive

What do the screens show for `COc1ccc(C(=O)N[C@@H]2CCC[C@@H]2C(=O)N2CCOCC2)cn1`?
FLuc inh: inactive; NPR1 antag: 7%; HEK293 tox: inactive; NIH3T3 tox: 1%; GPT2 inhibitor: inactive

How did CN(C)c1cccc(C(=O)NC2CCN(c3cc(-c4ccc(F)cc4)[nH]n3)CC2)c1 do in these assays?
FLuc inh: 35µM*; NPR1 antag: inconclusive; HEK293 tox: inconclusive; NIH3T3 tox: inconclusive; GPT2 inhibitor: inactive

What do the screens show for `Fc1ccccc1Nc1ccnc(N2CC3CCC(C2)N3CC(F)(F)F)n1`?
HEK293 tox: inconclusive; NIH3T3 tox: inconclusive; GPT2 inhibitor: -18%

How did COc1ccc(Cl)cc1-c1ccc2c(c1)C(=O)N1CCN(C(=O)CN)C[C@H]1C(=O)N2 do in these assays?
FLuc inh: inactive; NPR1 antag: 3%[70.6 µM]; HEK293 tox: inconclusive; NIH3T3 tox: 100µM*; GPT2 inhibitor: -17%[88.5 µM]

What do the screens show for `CCOc1ccc(-c2cc3c(=O)n(CCNC(=O)c4ccccc4)ccn3n2)cc1`?
FLuc inh: inconclusive; NPR1 antag: 0%; HEK293 tox: -4%; NIH3T3 tox: -1%; GPT2 inhibitor: inactive

Results for O=C(Nc1ccccc1)C1=NO[C@@H]2CN(Cc3cccc(O)c3)C[C@H]12 ?
FLuc inh: inactive; NPR1 antag: inconclusive; HEK293 tox: inconclusive; NIH3T3 tox: -33%[138 µM]; GPT2 inhibitor: inconclusive

What do the screens show for `COc1ccccc1Nc1ccnc(N2CCN(C(=O)NC3CCCC3)CC2)n1`?
HEK293 tox: 45µM*; NIH3T3 tox: 32µM*; GPT2 inhibitor: inactive

How did CCOc1ccc(CN2CCOc3ccc(C(=O)NCc4ccccc4F)cc3C2)cc1 do in these assays?
FLuc inh: inactive; NPR1 antag: inconclusive; HEK293 tox: 40µM*; NIH3T3 tox: inconclusive; GPT2 inhibitor: inactive

How did COc1ccc2c(c1)C=C(CN1CCC(CO)(Cc3ccccc3Cl)CC1)CO2 do in these assays?
FLuc inh: inactive; NPR1 antag: inconclusive; HEK293 tox: 18µM*; NIH3T3 tox: inconclusive; GPT2 inhibitor: -22%
